Screening data as filed in PubChem.
SARS PLpro yeast = blocks SARS-CoV papain-like protease in a yeast assay; S. cerevisiae expressing SARS-CoV PLpro, growth rescue; Potency, µM (titrated, usually from 32.9 µM), hits mostly activators; 330,000 tested, 0.19% active; AID 485353; calls by dose curve; also: nearly all actives have a fitted effect of over 55% in size
NS1 inh = influenza NS1 inhibition; Potency, µM (doses to about 46.1 µM); 270,000 tested, 0.4% active; calls by dose curve; also: actives are rising curves; nearly all actives have a fitted effect of over 50% in size
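OD600 was taken as the measure of yeast growth restored by compound in an NS1-expressing S. cerevisiae strain. Cells had been washed out of glucose medium and diluted 1:100 into galactose -URA medium, pH 6.0.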
AmpC no deterg = AmpC beta-lactamase inhibition without detergent | Potency, µM (series often up to 57.1 µM), actives largely listed as inhibitors | AID 485341 | 330,000 tested, 0.52% active | AmpC nitrocefin hydrolysis, absorbance 480 nm, 0.0001% Triton | P00811; also: nearly all actives have a fitted effect of over 20% in size
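AmpC (5.3 nM in the dispensed reagent) in 20 mM phosphate pH 7.0 with 0.01% (detergent screen) or 0.0001% Triton X-100 was preincubated with compounds for 15 min at room temperature. Nitrocefin was then added from an 800 uM solution, and hydrolysis was followed at 480 nm.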
AmpC inh detg = AmpC beta-lactamase inhibition with detergent present. AmpC hydrolysis of nitrocefin, absorbance 480 nm, 0.01% Triton. Potency, µM (titrated, usually from 114 µM), most hits filed as inhibitors. 370,000 tested, 0.041% active. AID 485294; also: nearly all actives have a fitted effect of over 25% in size
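20 mM phosphate pH 7.0 + 0.01% (detergent screen) or 0.0001% Triton X-100; 5.3 nM AmpC reagent; cpd preinc 15 min RT; nitrocefin (800 uM stock) to start; A480 q20 s × 4 min; Activity was normalised to no-enzyme and no-compound control wells.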
Giardia FBPA inh = inhibitors of Giardia lamblia fructose-1,6-bisphosphate aldolase; 290,000 tested, 0.71% active; Potency, µM (doses to about 59.6 µM), hits mostly inhibitors; purified Giardia FBPA; also: nearly all actives have a fitted effect of over 55% in size
Target sequence (A8B2U2 whole entry, looked up): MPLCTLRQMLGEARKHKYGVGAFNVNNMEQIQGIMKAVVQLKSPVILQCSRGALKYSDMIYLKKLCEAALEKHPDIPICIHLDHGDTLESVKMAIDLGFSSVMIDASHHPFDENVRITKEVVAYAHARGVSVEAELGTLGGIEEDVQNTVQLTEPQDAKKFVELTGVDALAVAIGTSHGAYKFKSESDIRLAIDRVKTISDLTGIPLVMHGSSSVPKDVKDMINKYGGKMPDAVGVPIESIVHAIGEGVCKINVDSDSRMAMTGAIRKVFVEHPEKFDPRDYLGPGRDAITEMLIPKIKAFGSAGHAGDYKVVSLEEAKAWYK
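40 nM FBPA preincubated 10 min at RT with compound (up to 57.5 uM final), then substrate plus GAPDH/TPI/NAD/arsenate coupling and diaphorase/resazurin added. Fluorescence read after 20 min at RT, 525/598 nm.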
Flu NS1 inh = influenza NS1 function inhibition validation. shares compounds with NS1 inh. activity change, negative = inhibition, % at 32.9 µM. 1,400 tested, under 10 active. influenza NS1 function cell assay, 15-point titration. AID 492980; calls by dose curve
Numbers stand for hits; [ ] = another dose, or the depositor's remark. Compounds with a hit are over-represented: about 1.4% of the library has one in this group of screens. Unless noted, calls follow the shape of the dose curve; as a rule, active = well fitted curve in the direction sought with a large enough effect; inconclusive = small, poorly fitted or top-dose-only effect, or another doubt; inactive = no such curve, though single readings can be large; an effect the other way counts as inactive or inconclusive.

`COc1cc(NC(=O)N2CCC3(CC2)Nc2cc(F)ccc2-n2cccc23)cc(OC)c1OC` gave AmpC inh detg inactive.
`CC1(C)Cc2c(sc3ncnc(NNC(=S)NCc4ccccc4)c23)CO1` gave SARS PLpro yeast inactive, NS1 inh 11µM, AmpC no deterg inactive, AmpC inh detg inactive, Giardia FBPA inh inactive and Flu NS1 inh inactive.
For COc1cccc(N(C(=O)Cn2nnc(-c3ccc(C)cc3)n2)C(C(=O)NC(C)(C)C)c2c[nH]c3ccccc23)c1 (stereo not given) the results were SARS PLpro yeast inactive, NS1 inh inconclusive, AmpC no deterg inactive, AmpC inh detg inactive, Giardia FBPA inh inactive and Flu NS1 inh inactive.
O=C(O)c1cccc(NC(=O)C23CC4CC(C2)CC(n2cnc(Cl)n2)(C4)C3)c1 was read as SARS PLpro yeast inactive, NS1 inh inactive, AmpC no deterg inactive, AmpC inh detg inactive and Giardia FBPA inh inactive.
O=C(N/N=C/C=C\c1ccccc1[N+](=O)[O-])c1cc(-c2ccccc2)nc2ccccc12 was read as SARS PLpro yeast inactive, NS1 inh 7.08µM, AmpC no deterg inactive, AmpC inh detg inactive, Giardia FBPA inh inactive and Flu NS1 inh inactive.
For O=C(/C=N/O)NCCCN1CCOCC1 the results were SARS PLpro yeast inactive, NS1 inh inconclusive, AmpC no deterg inactive, AmpC inh detg inactive, Giardia FBPA inh inactive and Flu NS1 inh inactive.
`COc1cc(/C=C2/SC(=S)N(Cc3ccccc3)C2=O)ccc1O` gave SARS PLpro yeast inactive, NS1 inh inactive, AmpC no deterg inactive, AmpC inh detg inactive and Giardia FBPA inh inactive.
`CC(C)CCSc1nc2c(c(=O)[nH]c(=O)n2C)n1CCCc1ccccc1` gave SARS PLpro yeast inactive, NS1 inh inconclusive, AmpC no deterg inactive, AmpC inh detg inactive, Giardia FBPA inh inactive and Flu NS1 inh inactive.
For CC1(C)Cc2c(C#N)c(N3CCN(C(=O)c4ccco4)CC3)nc(-c3ccco3)c2CS1 the results were SARS PLpro yeast inactive, NS1 inh 7.9µM, AmpC no deterg inactive, AmpC inh detg inactive, Giardia FBPA inh inactive and Flu NS1 inh inactive.
CCOC(=O)CSc1nc2ccc(N3CCOCC3)cc2c(=O)n1Cc1ccc2c(c1)OCO2 was read as SARS PLpro yeast inactive, NS1 inh inconclusive, AmpC no deterg inactive, AmpC inh detg inactive, Giardia FBPA inh inconclusive and Flu NS1 inh inactive.
C#CCOc1ccc(/C=C2/C(=O)NN(c3ccc(F)cc3)C2=O)cc1OC was read as SARS PLpro yeast inactive, NS1 inh 3.5µM, AmpC no deterg inactive, AmpC inh detg inactive, Giardia FBPA inh inactive and Flu NS1 inh inactive.
Screening Cc1cccc(N2CCN(C(=O)CCC(=O)N3CCOc4ccc(Cl)cc43)CC2C)c1 (stereo not given) returned SARS PLpro yeast inactive, NS1 inh inactive, AmpC no deterg inactive, AmpC inh detg inactive and Giardia FBPA inh inactive.
CC(=Nc1cc(C(=O)c2ccccc2)ccc1N)C1=C(O)CC(C)(C)CC1=O was read as SARS PLpro yeast inactive, AmpC no deterg inactive, AmpC inh detg inactive and Giardia FBPA inh inconclusive.
`Nc1ccc(C(=O)N/N=C\C=C\c2cccc([N+](=O)[O-])c2)cc1` gave SARS PLpro yeast inactive, AmpC no deterg inactive, AmpC inh detg inactive and Giardia FBPA inh inactive.
For COc1ccc(S(=O)(=O)/N=C2/NC(=O)/C(=C/c3ccco3)S2)cc1 the results were SARS PLpro yeast inactive, NS1 inh inactive, AmpC no deterg inactive, AmpC inh detg inactive and Giardia FBPA inh inactive.
Screening O=C1C=CC(=O)C(C2=C3C(=O)N(CCc4ccccc4)CC(=O)N3CCC2)=C1 returned SARS PLpro yeast inactive, NS1 inh 14.1µM, AmpC no deterg inactive, AmpC inh detg inconclusive, Giardia FBPA inh 17.7µM and Flu NS1 inh inactive.
For COCCn1nnnc1C(c1ccccc1)N1CCN(Cc2ccc3c(c2)OCO3)CC1 (stereo not given) the results were SARS PLpro yeast inactive, NS1 inh 4.47µM, AmpC no deterg inactive, AmpC inh detg inconclusive, Giardia FBPA inh inactive and Flu NS1 inh inactive.
For Cc1ccc(N=C2NC(=O)/C(=C/C=C/c3ccco3)S2)cc1 the results were SARS PLpro yeast inactive, NS1 inh inactive, AmpC no deterg inactive, AmpC inh detg inactive and Giardia FBPA inh inactive.
Screening CCc1ccc(NC(=O)Cn2c3[n+](c4c(F)c(F)ccc42)CCCCC3)cc1 returned SARS PLpro yeast inactive, AmpC no deterg inactive[11.4 µM], AmpC inh detg inactive and Giardia FBPA inh inactive.
